# The list is not random: actives were taken first. Their share in the collection is about 1.2%.
# KCNH2 WT inh = inhibitors of human wildtype KCNH2 potassium channel; U2OS, BacMam KCNH2, thallium flux FluxOr; hits give low values; activity change, % at 1.84 µM; hit rate 0.37% among 340,000; AID 720551;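 active = maximum activity change below -70%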; note: % is set by controls: 0 for no effect and ±100 for the full control effect
#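 U2OS cells transduced with wild-type KCNH2 virus are loaded with FluxOr dye for 45 min, and thallium flux is measured in kinetic reads before and after stimulation buffer. Rate constants are normalized to DMSO controls.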
# KCNH2 3.1 block = blocks the human KCNH2 3.1 channel isoform | U2OS KCNH2 3.1, thallium flux FluxOr; hits give low values | activity change, % (tested at about 1.8 µM) | hit rate 0.95% among 340,000;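 active = maximum activity change below -70%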;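 note: thallium influx rate constant from kinetic fluorescence after stimulation buffer; % is set by controls: 0 for no effect and ±100 for the full control effect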
#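 We transduce U2OS cells with the mutant 3.1 virus, culture them overnight, load FluxOr with Red40 quencher for 45 min, then add stimulation buffer and read kinetically for 2 min to derive a normalized rate constant.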
# Tb PFK inh = blocks T. brucei phosphofructokinase | Potency, µM (series often up to 57.5 µM), for the others: top-dose activity, negative = inhibition, usual class: inhibitors | hit rate 0.17% among 330,000 | O15648 | AID 485367 | T. brucei PFK, ADP-Glo luminescence; active = well fitted inhibition curve with a large enough effect;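 note: potency is the fitted concentration of half-maximal effect; 0% = uninhibited 1x PFK enzyme wells and -100% = no-enzyme wells; nearly all actives have a fitted effect of over 60% in size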
# Target sequence (O15648 whole entry, looked up): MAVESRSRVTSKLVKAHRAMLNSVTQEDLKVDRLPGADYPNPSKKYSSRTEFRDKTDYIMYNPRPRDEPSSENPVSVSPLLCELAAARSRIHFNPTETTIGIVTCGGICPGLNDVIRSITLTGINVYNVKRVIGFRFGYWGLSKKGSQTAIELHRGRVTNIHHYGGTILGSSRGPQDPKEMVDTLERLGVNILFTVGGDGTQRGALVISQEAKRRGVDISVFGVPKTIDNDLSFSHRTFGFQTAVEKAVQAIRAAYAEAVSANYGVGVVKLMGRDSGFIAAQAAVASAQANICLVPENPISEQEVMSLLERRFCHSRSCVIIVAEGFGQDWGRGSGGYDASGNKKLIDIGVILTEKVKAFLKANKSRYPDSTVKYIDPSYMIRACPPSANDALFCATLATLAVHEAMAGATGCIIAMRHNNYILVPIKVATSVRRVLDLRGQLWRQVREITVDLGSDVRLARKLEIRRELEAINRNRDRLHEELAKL
#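 ADP-Glo luminescence quantified ADP after 45 min at room temperature, with 1.25 nM T. brucei PFK, 0.1 mM ATP and 0.5 mM fructose-6-phosphate in pH 8.0 TEA buffer. qHTS titrations up to 57 µM; curves classified by quality.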
# TSG101-PTAP inh = blocks PTAP/TSG101 interaction to inhibit HIV-1 budding. Q99816. 340,000 tested, under 10 active. Fluorescence polarization, FITC-PTAP peptide / Tsg101 binding. AID 493005. Potency, µM (titrated, usually from 115 µM), without a hit: at the highest dose activity change, negative = inhibition, actives largely listed as inhibitors; active = well fitted inhibition curve with a large enough effect in the main read-out, with a control signal flat, not every such curve was filed as active; note: potency is the fitted concentration of half-maximal effect; % of control where 0% means no effect
#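 Fluorescence polarization binding of Tsg101 binding domain (10 uM final) to FITC-labeled PTAP peptide (50 nM final) in HEPES pH 7.5 buffer with NaCl, Tween 20, EDTA, TCEP. Compounds added before peptide; binding 20 min at RT.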
# An asterisk follows results filed as active; ? = inconclusive; nt = no result given; ! = repeats disagree.
SMILES,KCNH2 WT inh,KCNH2 3.1 block,Tb PFK inh,TSG101-PTAP inh
CN1CCC2CC1c1cc(-c3ccc(C(F)(F)F)cc3)ccc12 (stereo not drawn),6,-31,nt,-7%
Oc1cc(O)cc(/C=C/c2ccc(O)c(O)c2)c1,-7,10,8.5µM*,0%
COC(=O)c1c(C)[nH]c(C(=O)COC(=O)Cn2cc(C(F)(F)F)ccc2=O)c1C,-24,3,6%,-3%
C[C@@]12C(=O)N(CC3CCCO3)CC(=O)N1[C@H]1c3cc(Cl)ccc3OC[C@@H]1[C@@H]2c1ccccc1 (stereo partly drawn),3,-93*,5%,2%
O=P(c1ccccc1)(c1ccccc1)N(c1ccccc1)c1ccccc1,52,-70*,-4%,2%
CCNS(=O)(=O)c1ccc(CCC(=O)NCCC2=CCCCC2)cc1,-243*,-45,7%,-1%
O=S1(=O)CC2N=C(N(Cc3ccc(F)cc3Cl)c3ccccc3F)SC2C1 (stereo not drawn),-90*,-11,0%,-2%
CC(C(=O)Nc1ccccc1-c1ccccc1)N1CCN(C(=O)c2ccccc2)CC1 (stereo not drawn),23,12,13%,-8%
O=[N+]([O-])c1ccc(CN2CCOCCOCCN(Cc3ccc([N+](=O)[O-])cc3)CCOCC2)cc1,-90*,-115*,0%,-1%
Cc1cc(C)c(C)c(S(=O)(=O)N2CCC(C(=O)NC3=NCCS3)CC2)c1C,16,0,-5%,-5%
COc1ccc(C(=O)CN2C(=O)NC3(CCCCCC3)C2=O)cc1,-16,12,nt,-5%
CC1CCN(C(=O)c2ccc([N+](=O)[O-])o2)CC1,-2,-72*,-7%,-5%
O=C1OC(O)c2cccc3cccc1c23 (stereo not drawn),5,-71*,nt,nt
Cc1c(NC(=O)C(C)OC(=O)COc2cccc3c2OC(C)(C)C3)c(=O)n(-c2ccccc2)n1C (stereo not drawn),10,20,0%,-3%
COc1ccc(CN2CCC(n3nccc3NC(=O)c3cccc(F)c3)CC2)cc1O,-109*,-110*,-4%,-4%
COc1cc(-c2nnc(SCC3(c4ccc(Br)cc4)OCCO3)o2)cc(OC)c1OC,-4,-30,-1%,3%
CC(=O)Nc1cccc(NC(=O)c2csc(C)c2)c1,0,16,-2%,-2%
CC(C)Oc1ccc(NC(=O)Oc2ccccc2)cc1,3,-207*,3%,-6%
CCCCCCCCNS(=O)(=O)CCNC1CC1,18,5,nt,0%
Nc1cccc2c1C(=O)N(CC(=O)NC13CC4CC(CC(C4)C1)C3)C2=O,-105*,7,4%,-7%
COc1ccc(CNCc2ccc3ccccc3c2)c(OC)c1,7,-98*,-2%,1%
C[C@@H]1CN([C@@H](C)CO)S(=O)(=O)c2ccc(Br)cc2O[C@H]1CN(C)Cc1ccc(-c2ccccc2)cc1,7,-9,nt,nt
O=C(CN1C(=O)CCC1=O)Nc1nc(-c2ccccn2)cs1,4,-117*,-14%,-6%
COc1ccc(OCC(=O)Nc2ccc3c(c2)nc(CCN2CCC(C)CC2)n3C)cc1,1,-31,-3%,-3%
O=[N+]([O-])c1ccc(C2=NN(c3ccccc3)C(c3ccco3)C2)cc1 (stereo not drawn),?,?,8%,17%
SMILES,KCNH2 WT inh,KCNH2 3.1 block,Tb PFK inh,TSG101-PTAP inh
COC(=O)C(NC(=O)c1cccnc1Cl)C(C)C (stereo not drawn),-120*,8,0%,-7%
COc1cccc(CC(=O)OCC(=O)N(C)CC(=O)Nc2ccc(F)cc2)c1,3,1,20%,2%
Cc1c(NS(=O)(=O)c2cccs2)cccc1-c1nc2cccnc2s1,-3,-87*,1%,-4%
C(=N\n1cnnc1)/c1cccs1,12,-86*,-3%,-3%
CCN(C[C@H]1N[C@@](C)(C(=O)OC)[C@H]2C(=O)N(C)C(=O)[C@@H]12)C(=O)COc1ccccc1,-218*,3,1%,0%
FC(F)(F)c1ccncc1-c1nnc(C2CCCCC2)o1,-5,-6,0%,-2%
O=C(Nc1ccccc1)N1CCc2c([nH]c3ccccc23)C1C(F)(F)F (stereo not drawn),-2,-15,-1%,-1%
Cc1ccc(/C=C/C(=O)NCCCN2CCN(CCCNC(=O)/C=C/c3ccc(C)o3)CC2)o1,-2,-76*,-19%,-10%
